63 molecules from ChEMBL document CHEMBL1157539, “Thousands of chemical starting points for antimalarial lead identification” (Nature, 2010) can be followed below.

SMILES strings stand for the structures. Whole data set: some 13,000 compounds, median “IFI” near 4, cut for the highest 2% near 17. This excerpt belongs to a sample that is enriched for the highest values.

The nature of the test: GSK_TCMDC: Inhibition Frequency Index (IFI). The number of non-kinase HTS assays where a compound showed > 50 % inhibition, expressed as a percentage of the number of such assays in which the compound was tested. The test is classed as functional.
`N=C1N=C(N)NC2(CCCCC2)N1OCCOc1ccc(Cc2ccccc2)cc1` had an IFI of 27.6%.

`Cc1cc(N[C@@H](Cc2ccccc2)C(=O)NCCc2ccccc2)nc(NCCOc2ccccc2)n1` registered an IFI of 7.5%.

`OC(CNc1ccnc(Nc2ccc(Cl)cc2)n1)c1ccccc1C(F)(F)F` (stereo not drawn) returned an IFI of 14.4%.

Take `CNCCNCc1cccc(-c2ccc(-c3nc4cc(C(F)(F)F)ccc4[nH]3)s2)c1`: the IFI worked out at 8%.

In turn, `CCCNCc1ccc(-c2ccc(CN(CCOC)C(=O)CCC(=O)c3ccc(OC)c(F)c3)cc2)nc1` showed an IFI of 0.7%.

Molecule `O=C(NCCCCN1CCC(c2ccc3c(c2OCCN2CCCC2=O)CCCC3)CC1)c1ccc(-c2ccc(C(F)(F)F)cc2)cc1` had an IFI of 9.65%.

Take `COC(=O)C(=C(C)C)N1C(=O)[C@@H](NC(=O)OCc2ccccc2)[C@H]1SS[C@@H]1[C@H](NC(=O)OCc2ccccc2)C(=O)N1C(C(=O)OC)=C(C)C`: the IFI is 4.41%.

Consider `NS(=O)(=O)c1cccc(-c2ccc3nccc(-c4cccc(S(N)(=O)=O)c4)c3c2)c1`, for which the IFI is 0%.

For the molecule `CC(C)(C)c1ccc(NC(=O)c2ccc(CN3CCCN(Cc4ccc(F)cc4)CC3)cc2)cc1`, the IFI turned out to be 15.6%.

Molecule `CO/C(=C\C=C\c1cc2cc(Cl)c(Cl)cc2[nH]1)C(=O)NCCCN1CCN(c2cccc(Cl)c2)CC1` returned an IFI of 8.27%.

`CC(C)(C)N1CCC(N(Cc2ccc(-c3ccc(C(F)(F)F)cc3)cc2)C(=O)Cn2c(CCc3cccc(F)c3F)nc(=O)c3cccnc32)CC1` had an IFI of 16.7%.

`N#Cc1cccc(Nc2nccc(NCC(O)c3cccc(C(F)(F)F)c3)n2)c1` (stereo not drawn): the IFI is 10.4%.

On to `CN1CCN(c2nc(NCCc3ccc(O)cc3)nc(NCc3ccccc3-c3ccc(C(F)(F)F)cc3)n2)CC1`, for which the IFI was 11.8%.

Consider `Cc1ccc(C(C(=O)Nc2ccc(N3CCNCC3)c(Cl)c2)c2ccccc2)cc1` (stereo not drawn), for which the IFI turned out to be 18.6%.

On to `COc1cc(CNCCCCCCNCc2cc(OC)c3ccccc3c2OC)c(OC)c2ccccc12`, for which the IFI stood at 17.3%.

`CCn1c(-c2nonc2N)nc2c(-c3cccc(NC(=O)Nc4cccc(OC)c4)c3)ncc(OCCCN)c21` yielded an IFI of 15.6%.

`Oc1ccc(CCNc2nc(NCc3ccccc3-c3ccc(C(F)(F)F)cc3)nc(N3CCCNCC3)n2)cc1` came in with an IFI of 14.9%.

`Cc1nnsc1C(=O)Nc1cccc(-c2cccc(-c3nc4cc(F)ccc4[nH]3)c2)c1`: the IFI was 6.42%.

Take `N#Cc1cc(C(=O)c2cc(Br)ccc2O)cn(-c2cc(Cl)cc(Cl)c2)c1=O`: the IFI came to 20.6%.

With `Cc1cc(N[C@@H](Cc2ccccc2)C(=O)NCc2cccc(F)c2)nc(NCCc2ccc(F)cc2)n1`, the IFI is 9.09%.

Regarding `N=C(N)Nc1nccc(NCc2ccccc2)n1`, the IFI worked out at 5.3%.

For `Cc1[nH]c(C)c(-c2ccc(OCCCc3ccccn3)cc2)c(=O)c1Br`, the IFI stood at 0%.

In the case of `C[C@H](Cc1ccc(OCCCCCCOc2ccc(C[C@@H](C)NC(=O)[C@H](O)c3cccc(Cl)c3)cc2)cc1)NC[C@H](O)c1cccc(Cl)c1`, the IFI turned out to be 11.3%.

The molecule `Oc1ccc(CCNc2nc(NCc3ccccc3-c3ccc(C(F)(F)F)cc3)nc(N3CCNCC3)n2)cc1` yielded an IFI of 13.1%.

Take `CCCCN(C(=O)c1ccccc1C)c1nnc(-c2ccccc2C)s1`: the IFI was 2.56%.

Molecule `COc1cc(NC(=O)c2sc(-c3ccc(Cl)cc3)cc2NC(=O)c2cccnc2)ccc1OCCN1CCCC1` displayed an IFI of 7.19%.

Turning to `O=C(CCc1c[nH]cn1)Nc1ccc(-c2ccc(-c3nc4cc(F)ccc4[nH]3)cc2)cc1`, the IFI was 6.48%.

Turning to `O=C1c2cc(I)ccc2SC1c1ccccc1` (stereo not drawn), the IFI turned out to be 1.43%.

Turning to `O=C(Nc1ccc([N+](=O)[O-])cc1)Nc1cc(OCC(F)(F)F)cc(OCC(F)(F)F)c1`, the IFI came to 9.6%.

`CCCCNCc1ccc(-c2nc(CN(CCCn3ccnc3)C(=O)C3COc4ccccc4O3)cs2)cc1` (stereo not drawn) came in with an IFI of 4.93%.

`Fc1cccc(C=NN=c2cc[nH]c3ccc(C(F)(F)F)cc23)c1` came in with an IFI of 0%.

Molecule `CN(C)c1c(CNCCCCCCNCc2ccc3ccccc3c2N(C)C)ccc2ccccc12` had an IFI of 15.7%.

`CCOc1ccc2ccccc2c1CNCCCCCCNCc1c(OCC)ccc2ccccc12` gave an IFI of 13%.

With `CC(C)(C)c1ccc(-c2cc(C(=O)N[C@@H](CO)C(=O)O)on2)cc1.CC(C)(C)c1ccc(-c2nocc2C(=O)N[C@@H](CO)C(=O)O)cc1`, the IFI is 0%.

For `Cc1cc(N[C@@H](CC(C)C)C(=O)NCc2cccc(F)c2)nc(NCC2CCCCC2)n1`, the IFI worked out at 18.6%.

`COCCN1CCN(Cc2ccc(-c3ccc(-c4nc5cccc(C)c5[nH]4)s3)cc2)CC1` displayed an IFI of 6.86%.

`CCCCCOc1ccc(C(=NC)N(CCCCC)CCCCC)c2ccccc12` returned an IFI of 25.2%.

Molecule `COc1ccc(-n2cc(C(=O)c3cc(Br)ccc3O)cc(C#N)c2=O)cc1Cl` registered an IFI of 14.8%.

For the molecule `C=CCN(C(=O)c1ccc(Cl)c([N+](=O)[O-])c1)c1nc(-c2ccccc2)cs1`, the IFI stood at 3.39%.

On to `COc1ccc(S(=O)(=O)Nc2ccc(C(=O)NCc3ccccc3C(F)(F)F)cc2)cc1N1CCN(CC2CC2)CC1`, for which the IFI worked out at 19.4%.

Turning to `CCn1c(-c2nonc2N)nc2c(-c3cccc(NC(=O)Nc4cccc(C#N)c4)c3)ncc(OCCCN)c21`, the IFI worked out at 16.7%.

Molecule `N#Cc1cccc(Nc2nccc(NCC(O)c3ccc(C(F)(F)F)cc3)n2)c1` (stereo not drawn) showed an IFI of 20.4%.

Take `C/C=C/COc1ccc2ccccc2c1CNCCCCCCCCNCc1c(OC/C=C/C)ccc2ccccc12`: the IFI worked out at 16.6%.

On to `COc1cccc2c(N/N=C/c3ccccc3[N+](=O)[O-])ccnc12`, for which the IFI worked out at 3.62%.

`FC(F)(F)COc1ccc(CNCCCCCCNCc2ccc(OCC(F)(F)F)c3ccccc23)c2ccccc12` had an IFI of 21%.

For `N/C(=N\c1cccc(Cc2ccccc2)n1)NCc1ccccc1`, the IFI was 21%.

`Cc1ccc(NC(=O)c2cnc(N3CCN(c4ccncc4)CC3)c(Cl)c2)cc1` displayed an IFI of 11.9%.

`O=C(Nc1cccc(C(F)(F)F)c1)Nc1ccc2nonc2c1` had an IFI of 22.5%.

Consider `CS(=O)(=O)CCNCc1nc(-c2ccc3c(Nc4ccc(F)c(O)c4)ccnc3c2)cs1`, for which the IFI is 3.73%.

`CCOC(=O)C(CO)NC(=O)c1ccc([N+](=O)[O-])o1` (stereo not drawn) showed an IFI of 1.41%.

On to `Cc1cc(=O)[nH]c(-n2nc(C)cc2NC(=O)C(c2ccccc2)c2ccccc2)n1`, for which the IFI turned out to be 10.4%.

For the molecule `Cc1ccc2nc(C)n(C3CCN(C(=O)Cc4ccc(F)c(F)c4)CC3)c2c1`, the IFI is 0%.

Turning to `O=C(Nc1ccc2c(c1)CCNCC2)c1ccc(-c2ccc(Cl)cc2)cc1`, the IFI came to 9.66%.

For `COc1ccc(O)c(C(=O)c2cc(C(=O)NC3CCCCC3)c(=O)n(C3CCCCC3)c2)c1`, the IFI amounted to 10.8%.

Consider `CCC(=O)Nc1ccc(Nc2nc(C)cc(N3CCCC3)n2)cc1`, for which the IFI worked out at 7.84%.

As for `CC(C)NCC(=O)Nc1cccc(C(=O)Nc2cccc(C(F)(F)F)c2)c1`, the IFI came out at 2.04%.

In the case of `COc1ccc(Nc2nccc(-c3ccc4c(-c5ccsc5)cnc(N)c4c3)n2)cc1`, the IFI was found to be 2.13%.

The molecule `COc1ccc(-c2nc3cccnc3n2CC(=O)Nc2c(C)cc(C)cc2C)c(OC)c1` gave an IFI of 5.56%.

In turn, `Fc1ccccc1C=NNc1ccnc2cc(Cl)ccc12` showed an IFI of 1.48%.

Regarding `Cc1ccccc1Cc1cccc(/N=C(\N)Nc2ccc(Cl)cc2)n1`, the IFI amounted to 31.2%.

`Oc1ccc(CCNc2nc(NCCCOc3ccccc3-c3cccc(C(F)(F)F)c3)nc(N3CCNCC3)n2)cc1`: the IFI stood at 10.5%.

With `CCOC(=O)c1c(CNc2ccncc2)n(C)c2cc(Br)c(OC(C)=O)cc12`, the IFI is 0.74%.

With `CCc1ccc(-n2cc(C(=O)c3cc(Br)ccc3O)cc(C#N)c2=O)cc1`, the IFI worked out at 15.9%.
